This is a sample that favours compounds with a hit; in the whole collection about 5.3% have one here.
HCV inh: blocks hepatitis C virus | Huh7.5.1 HCVcc-Cre infection, luciferase reporter, 44 h | Potency, µM (titrated, usually from 41.8 µM), most hits filed as inhibitors | 3.4% of 340,000 active | AID 651820; active = well fitted inhibition curve with a large enough effect; inconclusive = small, poorly fitted or top-dose-only effect, or another doubt; inactive = no such curve, though single readings can be large or run the other way
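A cell-based infection assay in which seeded cells (1,000 per well) receive test compound after 4 h, are inoculated with HCVcc-Cre at approximately 0.5 moi, and are incubated 44 h before luminescence detection.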
VACV mCherry inh: vaccinia inhibition (mCherry reporter); Vaccinia virus mCherry reporter infection, fluorescence; Potency, µM (doses to about 36.5 µM), actives largely listed as inhibitors; 0.63% of 310,000 active; calls by dose curve; tested in A549 cells; also: nearly all actives have a fitted effect of over 35% in size
VACV Venus inh: vaccinia inhibition (Venus reporter). Potency, µM (doses to about 36.5 µM), hits mostly inhibitors. Vaccinia virus Venus reporter expression, fluorescence. AID 720580. 0.46% of 330,000 active; calls by dose curve; tested in A549 cells; also: nearly all actives have a fitted effect of over 30% in size
FMDV antiviral: blocks foot and mouth disease virus; 1.2% of 410,000 active; AID 1159524; FMDV antiviral cell-based qHTS; Potency, µM (titrated, usually from 57.9 µM), usual class: inhibitors; calls by dose curve; tested in HEK293T cells; also: read-out not given here; nearly all actives have a fitted effect of over 45% in size
LASV entry inh: blocks Lassa virus binding to or entry into cells; 1.2% of 300,000 active; Potency, µM (highest dose often 37.9 µM), most hits filed as inhibitors; Lassa virus pseudotype entry inhibition, cell reporter; AID 540256; calls by dose curve; tested in HEK293 cells; also: nearly all actives have a fitted effect of over 50% in size
MARV entry inh: blocks Marburg virus binding to or entry into cells; AID 540276; Potency, µM (highest dose often 37.8 µM), hits mostly inhibitors; Marburg virus pseudotyped entry inhibition, cell reporter; 1.8% of 300,000 active; calls by dose curve; tested in HEK293 cells
Of the large screens only hits and unclear results are named; the others gave an inactive call; ! = repeats disagree.

COc1ccc(N=Nc2ccc(CO)cc2)cc1	LASV entry inh 1µM, MARV entry inh inconclusive
CN1CCN(c2ncc3nc(-c4ccccc4)c(=O)n(Cc4cccs4)c3n2)CC1	none (no result: HCV inh, VACV mCherry inh, VACV Venus inh, LASV entry inh, MARV entry inh)
C(=N\Nc1nc(-c2ccccc2)cs1)/c1cccs1	HCV inh 10µM, LASV entry inh inconclusive, MARV entry inh inconclusive
CC(C)(C)c1nc(N2CCN(C(=O)c3ccco3)CC2)c2nnn(Cc3ccccc3)c2n1	HCV inh inconclusive, FMDV antiviral 28µM, LASV entry inh 26µM, MARV entry inh inconclusive (no result: VACV mCherry inh, VACV Venus inh)
CC(=O)c1ccc(NC(=O)c2ccc3nc(-c4ccco4)c(-c4ccco4)nc3c2)cc1	HCV inh inconclusive, FMDV antiviral inconclusive, MARV entry inh inconclusive
NC(=O)c1nsc(C(=O)N(c2cccc(F)c2)C(C(=O)NCc2ccccc2)c2ccc(O)cc2)c1N (configuration not stated)	LASV entry inh inconclusive, MARV entry inh inconclusive
CC(NCCCOc1cccc2ccccc12)c1ccccc1 (configuration not stated)	HCV inh inconclusive (no result: VACV mCherry inh, VACV Venus inh, LASV entry inh, MARV entry inh)
COCCn1c(=O)c(-c2cccc(C#N)c2)nc2cnc(N3CCN(C)CC3)nc21	none (no result: HCV inh, VACV mCherry inh, VACV Venus inh, LASV entry inh, MARV entry inh)
Cc1cc(=O)oc2cc(OCC(=O)N/N=C/c3ccccc3O)ccc12	VACV mCherry inh inconclusive
C=CCNc1nc(-c2ccccc2)nc(-n2ccnc2)n1	HCV inh 2.5µM, MARV entry inh inconclusive (no result: VACV mCherry inh, VACV Venus inh)
COc1cccc(-c2cc3nc(-c4ccccc4)cc(N4CCCC(O)C4)n3n2)c1 (configuration not stated)	HCV inh 4µM (no result: VACV mCherry inh, VACV Venus inh, LASV entry inh, MARV entry inh)
O=C(NC1CC1)c1ccc(Cn2c(SCc3ccccc3F)nc3cccnc32)cc1	none (no result: HCV inh, MARV entry inh)
CC1(C)C(O)CC(O)[C@]2(C)C1CC(O)[C@]1(C)C2CC[C@@]2(C)C(c3ccoc3)OC(=O)C3O[C@]312 (some centres not stated)	none (no result: HCV inh, LASV entry inh, MARV entry inh)
COc1ccc(CCNC(=O)CCCCn2c(=O)c3ccccc3n(Cc3ccc(Cl)cc3)c2=O)cc1OC	MARV entry inh inconclusive (no result: HCV inh)
CC(OC(=O)c1ccc(NC(=O)CC#N)cc1)C(=O)NC(c1ccccc1)c1ccccc1 (configuration not stated)	MARV entry inh inconclusive
COc1ccc(C2=Nn3c(nnc3-c3ccncc3)SC2)cc1	MARV entry inh inconclusive (no result: VACV mCherry inh, VACV Venus inh)
COc1ccc2c(c1)[C@@]1(OCCC=C[C@@H]1C)C(=O)N2Cc1ccccc1C(F)(F)F	none (no result: HCV inh, VACV mCherry inh, VACV Venus inh, FMDV antiviral, LASV entry inh)
CN(C)CCCN(C(=O)c1ccc(S(=O)(=O)N2CCc3ccccc3C2)cc1)c1nc2ccc(F)cc2s1	HCV inh inconclusive, VACV mCherry inh 13µM, VACV Venus inh 16µM, LASV entry inh inconclusive, MARV entry inh inconclusive
CCCCCCCOC(=O)C[N+](C)(C)CCOC1CC2CCC1(C)C2(C)C (configuration not stated)	HCV inh inconclusive, VACV Venus inh inconclusive, FMDV antiviral 35µM, LASV entry inh inconclusive, MARV entry inh 11µM
COc1ccc(NC(=O)/C(Cl)=C(/Cl)S(=O)Cc2ccccc2Cl)cn1 (configuration not stated)	HCV inh 2.8µM, VACV mCherry inh 2µM, VACV Venus inh 2.8µM, FMDV antiviral 3.2µM, LASV entry inh inconclusive, MARV entry inh inconclusive
COc1ccc(C=CC(=O)c2cc(O)ccc2O)cc1	HCV inh inconclusive, VACV mCherry inh 7.9µM, LASV entry inh inconclusive
Cc1ccc(CSCCC(=O)NCc2ccc(F)cc2Cl)cc1	none (no result: HCV inh, MARV entry inh)
COc1ccc(/C=C/c2cc(O)cc(O[C@H]3OC(CO)C(O)C(O)C3O)c2)cc1 (some centres not stated)	none (no result: HCV inh, LASV entry inh, MARV entry inh)
OCCN1CCN(c2ncnc3c2sc2nc(N4CCOCC4)c4c(c23)CCC4)CC1	HCV inh 11µM, VACV mCherry inh inconclusive, VACV Venus inh inconclusive, MARV entry inh inconclusive (no result: FMDV antiviral)
COc1ccc(C(=O)/C=C/c2ccc(N(C)C)cc2)c(OC)c1	HCV inh inconclusive, VACV mCherry inh inconclusive, LASV entry inh 10µM, MARV entry inh 7.1µM
C=N[C@@H](C(=O)N[C@@H]1C(=O)N2[C@@H]1SC(C)(C)[C@@H]2C(=O)O)c1ccccc1	none (no result: HCV inh, LASV entry inh, MARV entry inh)
CC(=O)c1ccc(F)c(-c2cc(C)cc3c2OC(CNC(=O)Cc2ccc4c(c2)OCO4)C3)c1 (configuration not stated)	none (no result: HCV inh, LASV entry inh, MARV entry inh)
O=[N+]([O-])c1ccc(-c2ccc(S(=O)(=O)N3CCOCC3)cc2)cc1	none (no result: VACV mCherry inh, VACV Venus inh, LASV entry inh, MARV entry inh)
O=C(c1cccc(COc2cccc3ccccc23)c1)N1CCCC1	HCV inh inconclusive, LASV entry inh 8.2µM, MARV entry inh inconclusive (no result: VACV mCherry inh, VACV Venus inh)
CCN(CC)S(=O)(=O)c1ccc(C)c(NC(=O)/C=C/c2cccs2)c1	HCV inh 10µM, FMDV antiviral inconclusive, LASV entry inh inconclusive, MARV entry inh inconclusive
CCOc1cc(CNCCO)cc(Br)c1OCc1ccc(Cl)cc1	HCV inh 13µM, VACV mCherry inh inconclusive, VACV Venus inh inconclusive, FMDV antiviral inconclusive, LASV entry inh inconclusive, MARV entry inh inconclusive
Cc1nc(-c2ccc(-c3ccc(C(=O)N4CCc5cc6c(cc54)C4(CCN(C)CC4)CO6)cc3)c(C)c2)no1	MARV entry inh 5.01µM (no result: HCV inh, VACV mCherry inh, VACV Venus inh, LASV entry inh)
O=C(/C=C/c1ccc(O)cc1)c1ccc(NC2=C(N3CCCCC3)C(=O)c3ccccc3C2=O)cc1	HCV inh 10µM, VACV mCherry inh 1.4µM, VACV Venus inh inconclusive, FMDV antiviral inconclusive, LASV entry inh inconclusive, MARV entry inh inconclusive
CCSc1nnc(NC(=O)c2ccccn2)s1	HCV inh inconclusive, VACV mCherry inh 22µM, VACV Venus inh inconclusive, LASV entry inh inconclusive, MARV entry inh inconclusive
CC/C(CC(c1ccccc1)c1c(O)c2ccccc2oc1=O)=N\NC(N)=S (configuration not stated)	VACV mCherry inh 14.1µM, VACV Venus inh inconclusive, MARV entry inh inconclusive
CCOc1ccc(CNC(=O)c2cccc(NC(=O)N3CCSc4ncccc43)c2)cc1OC	FMDV antiviral 14µM, LASV entry inh inconclusive (no result: HCV inh, MARV entry inh)
Cc1ccc(S(=O)(=O)NCc2ccc(C(=O)N3CCN(c4ccccn4)CC3)cc2)cc1	HCV inh inconclusive, FMDV antiviral inconclusive, MARV entry inh inconclusive
COc1ccc2cc(C(=O)/C=C/c3cc(OC)c(O)c(OC)c3)ccc2c1	HCV inh inconclusive, VACV mCherry inh inconclusive, LASV entry inh inconclusive, MARV entry inh inconclusive
COc1cc(=O)n2c(c1C(=O)N(C)Cc1cscn1)CCN(C(=O)c1cccc(C)c1C)CC2	none (no result: HCV inh, LASV entry inh, MARV entry inh)
Cc1ccn(CCC(=O)N2CCOc3ccc(C(O)C4CCCCC4)cc3C2)n1 (configuration not stated)	none (no result: HCV inh, LASV entry inh, MARV entry inh)
CC(C)(C)c1ccc(O)c(N=Cc2c(O)ccc3ccccc23)c1	HCV inh inconclusive, VACV mCherry inh inconclusive, LASV entry inh inconclusive, MARV entry inh inconclusive
Cc1cccc(Oc2ccccc2NC(=O)CSCC(=O)Nc2cc(C)on2)c1	HCV inh inconclusive, FMDV antiviral inconclusive, LASV entry inh inconclusive, MARV entry inh 3.5µM
Cc1ccc(C)c(NC(=O)CN(C)C(=O)c2ccc3[nH]c4c(c3c2)CC(C)CC4)c1 (configuration not stated)	VACV mCherry inh inconclusive, VACV Venus inh inconclusive, LASV entry inh 0.56µM

Bioassay records as filed in PubChem BioAssay.
